About 83,000 compounds went through this panel and 20% of them were active in at least one assay; those are over-represented in the sample as a whole.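 Each cell line was grown in a 96-well plate and treated with one concentration of compound for 48 hours. Values below 10 were considered active.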 The source made the active and inactive calls.
Experiments:
Assay in all cases: NCI-60 one-dose screen, 48 h (100 = growth as untreated, 0 = no growth, -100 = all killed)
Details in all cases: 10 µM unless noted
NCI-H23 lung = tested on: NCI-H23 lung
NCI-H226 lung = tested on: NCI-H226 lung
NCI-H322M lung = tested on: NCI-H322M lung
HOP-62 NSCLC = tested on: HOP-62 NSCLC
NCI-H460 lung = tested on: NCI-H460 lung
NCI-H522 lung = tested on: NCI-H522 lung
A549/ATCC NSCLC = tested on: A549/ATCC NSCLC
786-0 renal = tested on: 786-0 renal
COLO 205 colon = tested on: COLO 205 colon
DU-145 prostate = tested on: DU-145 prostate
K-562 leukemia = tested on: K-562 leukemia
MALME-3M melanoma = tested on: MALME-3M melanoma
MDA-MB-231 breast = tested on: MDA-MB-231 breast
RXF 393 renal = tested on: RXF 393 renal
SF-268 CNS = tested on: SF-268 CNS
SF-295 CNS = tested on: SF-295 CNS
SF-539 CNS = tested on: SF-539 CNS
UACC-257 melanoma = tested on: UACC-257 melanoma
M14 melanoma = tested on: M14 melanoma

Measured: growth

S=C(Nc1ccc(Cl)cc1)Nc1ccc(Cl)cc1 (tested in a mixture with another compound)
inactive: NCI-H226 lung 16.4% | 786-0 renal 22.1% | DU-145 prostate 22.2% | K-562 leukemia 12.1% | SF-268 CNS 23% | SF-539 CNS 19.1% | M14 melanoma 19%
active: NCI-H23 lung 1.65% | NCI-H322M lung 4.59% | HOP-62 NSCLC 6.8% | NCI-H460 lung -17.4% | NCI-H522 lung -27.9% | A549/ATCC NSCLC 1.68% | COLO 205 colon -95.7% | MALME-3M melanoma -7.85% | MDA-MB-231 breast -58.7% | RXF 393 renal 9.51% | SF-295 CNS -6.55% | UACC-257 melanoma -14.7%

c1cn2cc(-c3ccc4ncn(C5CCCCC5)c4c3)nc(-c3ccc4c(c3)ncn4C3CCCCC3)c2n1
active: NCI-H23 lung -41.5% | NCI-H226 lung -56.4% | NCI-H322M lung 1.23% | HOP-62 NSCLC -55.4% | NCI-H460 lung -48.5% | NCI-H522 lung -52.6% | A549/ATCC NSCLC -44.9% | 786-0 renal -47.1% | COLO 205 colon -64.4% | DU-145 prostate -59.1% | K-562 leukemia -4.74% | MALME-3M melanoma -14.3% | MDA-MB-231 breast -68.7% | RXF 393 renal -89.1% | SF-268 CNS -67% | SF-295 CNS -86.5% | SF-539 CNS -82.1% | UACC-257 melanoma -71.5% | M14 melanoma -50.8%

CCOCCNc1ccc(S(=O)(=O)c2ccc(N)cc2)cc1N
inactive: NCI-H23 lung 92.5% | NCI-H226 lung 94.6% | NCI-H322M lung 101% | HOP-62 NSCLC 110% | NCI-H460 lung 109% | NCI-H522 lung 96% | A549/ATCC NSCLC 91.5% | 786-0 renal 108% | COLO 205 colon 110% | DU-145 prostate 119% | K-562 leukemia 107% | MALME-3M melanoma 109% | MDA-MB-231 breast 118% | RXF 393 renal 130% | SF-268 CNS 97.1% | SF-295 CNS 96.2% | SF-539 CNS 109% | UACC-257 melanoma 92.8% | M14 melanoma 112%

NC(N)=NC1CCCCC1
active: SF-268 CNS -15.8%
inactive: NCI-H23 lung 101% | NCI-H226 lung 101% | NCI-H322M lung 102% | HOP-62 NSCLC 108% | NCI-H460 lung 113% | NCI-H522 lung 85.8% | A549/ATCC NSCLC 94.1% | 786-0 renal 98.1% | COLO 205 colon 118% | DU-145 prostate 22.3% | K-562 leukemia 93.5% | MALME-3M melanoma 101% | MDA-MB-231 breast 117% | RXF 393 renal 97.3% | SF-295 CNS 120% | SF-539 CNS 105% | UACC-257 melanoma 90.6% | M14 melanoma 103%

CN1C(=O)N(C)C2C1NN=c1s/c(=C\c3ccc(Br)cc3)c(=O)n12 (stereo unspecified)
inactive: NCI-H23 lung 41.9% | NCI-H226 lung 59.8% | NCI-H322M lung 49.7% | HOP-62 NSCLC 32.4% | NCI-H460 lung 13.4% | A549/ATCC NSCLC 38.8% | 786-0 renal 30.2% | DU-145 prostate 17.2% | K-562 leukemia 10.7% | MALME-3M melanoma 67.7% | MDA-MB-231 breast 66.1% | SF-268 CNS 39.4% | SF-295 CNS 23.1% | UACC-257 melanoma 46% | M14 melanoma 32.8%
active: NCI-H522 lung -14.6% | COLO 205 colon 0.786% | RXF 393 renal 9.08% | SF-539 CNS 7.53%

CC(C)[C@@H]1C=C2CC[C@H]3[C@](C)(CN)CCC[C@]3(C)[C@H]2CC1
active: NCI-H322M lung -6.11% | NCI-H460 lung -69.7% | COLO 205 colon -89.7%
inactive: NCI-H23 lung 95.4% | NCI-H226 lung 98.7% | HOP-62 NSCLC 59.8% | NCI-H522 lung 86.7% | A549/ATCC NSCLC 95.5% | 786-0 renal 78% | DU-145 prostate 44.1% | K-562 leukemia 17.5% | MALME-3M melanoma 60.2% | MDA-MB-231 breast 61.3% | RXF 393 renal 87.9% | SF-268 CNS 43.4% | SF-295 CNS 54.8% | SF-539 CNS 102% | UACC-257 melanoma 104% | M14 melanoma 89.3%

CC(=O)N1N=C(C2C(=O)N(C)C(=O)N(C)C2=O)CC1c1ccccc1C(=O)O (stereo unspecified)
inactive: NCI-H23 lung 98.3% | NCI-H226 lung 108% | NCI-H322M lung 97.1% | HOP-62 NSCLC 97.2% | NCI-H460 lung 104% | NCI-H522 lung 83.3% | A549/ATCC NSCLC 98.4% | 786-0 renal 98.2% | COLO 205 colon 108% | DU-145 prostate 103% | K-562 leukemia 87.5% | MALME-3M melanoma 104% | MDA-MB-231 breast 104% | RXF 393 renal 104% | SF-268 CNS 96.7% | SF-295 CNS 112% | SF-539 CNS 104% | UACC-257 melanoma 95.7% | M14 melanoma 96.7%

CCCCc1nc(Cl)c(C2CC(c3ccc(S(N)(=O)=O)cc3)=NN2c2ccc(C#N)cc2)[nH]1 (stereo unspecified)
inactive: NCI-H23 lung 98.5% | NCI-H226 lung 79.6% | NCI-H322M lung 81.3% | HOP-62 NSCLC 90.5% | NCI-H460 lung 95.5% | NCI-H522 lung 68% | A549/ATCC NSCLC 94.6% | 786-0 renal 84.6% | COLO 205 colon 87.8% | DU-145 prostate 104% | K-562 leukemia 69.5% | MALME-3M melanoma 105% | MDA-MB-231 breast 88% | RXF 393 renal 81.1% | SF-268 CNS 91.9% | SF-295 CNS 97.9% | SF-539 CNS 99.9% | UACC-257 melanoma 86.2% | M14 melanoma 88.1%

C=C(C)[C@@H]1CC[C@]2(C(=O)O)CC[C@]3(C)[C@H](CC[C@@H]4[C@@]5(C)C[C@@H](CC#Cc6ccc(C(C)=O)s6)[C@H](O)C(C)(C)[C@@H]5CC[C@]43C)[C@@H]12
inactive: NCI-H23 lung 60.9% | NCI-H226 lung 77.1% | NCI-H322M lung 41.3% | HOP-62 NSCLC 50% | NCI-H460 lung 42.7% | NCI-H522 lung 26% | 786-0 renal 58.6% | COLO 205 colon 59.5% | DU-145 prostate 57.2% | K-562 leukemia 34.7% | MALME-3M melanoma 82.6% | MDA-MB-231 breast 91.9% | RXF 393 renal 74.3% | SF-268 CNS 61.6% | SF-295 CNS 48.9% | SF-539 CNS 83.4% | UACC-257 melanoma 40.2% | M14 melanoma 76%
active: A549/ATCC NSCLC 6.44%

— PubChem BioAssay (NCI)
